High-throughput results as filed in PubChem BioAssay.
Sampled rows, rich in hits. Any-hit rate of the full collection: about 2.4%.
D2 ag-1: D2 dopamine receptor (human) agonism; P14416; HEK293 T-REx D2 cells, calcium flux agonist mode; activation, % at 2 µM; hit rate 0.53% among 340,000;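 active = activation over 3 SD above normal in the single-dose calcium agonist read, cut at about 30% in these data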; also: 0% is about no effect
Target sequence (P14416 whole entry, looked up): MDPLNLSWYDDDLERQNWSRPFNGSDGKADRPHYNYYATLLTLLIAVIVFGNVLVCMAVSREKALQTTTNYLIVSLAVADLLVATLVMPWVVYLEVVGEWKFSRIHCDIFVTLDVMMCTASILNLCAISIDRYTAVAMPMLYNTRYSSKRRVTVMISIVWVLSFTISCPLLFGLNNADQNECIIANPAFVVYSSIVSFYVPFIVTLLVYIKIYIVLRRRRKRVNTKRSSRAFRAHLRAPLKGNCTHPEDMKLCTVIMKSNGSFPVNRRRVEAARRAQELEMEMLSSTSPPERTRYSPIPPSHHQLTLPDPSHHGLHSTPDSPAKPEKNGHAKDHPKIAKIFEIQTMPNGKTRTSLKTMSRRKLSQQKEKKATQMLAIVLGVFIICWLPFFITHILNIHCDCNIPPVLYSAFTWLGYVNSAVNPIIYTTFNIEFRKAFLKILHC
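HEK293 Trex D2 cells, tetracycline-induced, o/n 30 C 5% CO2; no-wash Ca dye, RT 30–90 min; 10-cycle baseline, 23 nl cpd added, kinetic Ca read 180 s; agonist hits = positive Ca response.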
D2 antag: antagonists of human D2 dopamine receptor; P14416; HEK293 TREx D2 cells, calcium flux, dopamine EC80; inhibition, % at 10 µM; hit rate 2% among 340,000; AID 485344; in the data active = inhibition above about 30%; inactive = below that, where a call was filed; also: 0% is about no effect
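Calcium flux kinetic readout in an inducible HEK293 TREx D2 line plated overnight at 30 C. After 180 s compound exposure, an EC80 dopamine challenge follows with another 180 s kinetic read to detect antagonism.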
D2 ag-2: human D2 receptor agonism in beta-arrestin assay | P14416 | DiscoveRx PathHunter D2 beta-arrestin, luminescence, 90 min; 100% = 57 uM dopamine signal | activation, % (no concentration beside the values) | hit rate 0.084% among 360,000; in the data active = activation above about 40%; inconclusive = between about 15% and that limit
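Agonist mode: compounds alone added to overnight-plated D2 PathHunter cells for 90 min at 37 C, with 57 uM final dopamine (EC100) defining full response. Beta-arrestin recruitment detected by chemiluminescent reagent, read after 1 h at ambient temperature.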
D2 PAM-1: human D2 receptor positive allosteric modulation; P14416; DiscoveRx D2 beta-arrestin cells, luminescence, 90 min; 100% = 57 uM dopamine signal; potentiation, % (concentration not given with the values); hit rate 0.23% among 360,000; AID 624464; in the data active = potentiation above about 50%; inconclusive = mostly about 30% to 49%
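D2 cells co-treated with compound plus 50 nM dopamine (EC20) for 90 min at 37 deg C to detect potentiation. Beta-arrestin recruitment was read as enzyme-fragment luminescence after 1 h at ambient temperature. Full response was set by 57 uM dopamine.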
D2 PAM-2: D2 dopamine receptor (human) potentiation | HEK293 T-REx D2, calcium flux, EC20 dopamine potentiation | potentiation, % at 10 µM | hit rate 0.34% among 340,000;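 active = potentiation over 3 SD above the plate norm, cut at about 30% in these data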; also: 0% is about no effect
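Potentiation of an EC20 dopamine calcium response is measured in a force-coupled, tetracycline-inducible Hek293 Trex D2 line. Compound-only kinetic reads over 180 s flag agonists before dopamine addition.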
* = called active by the depositor; ? = inconclusive; . = no result given.

SMILES | D2 ag-1 | D2 antag | D2 ag-2 | D2 PAM-1 | D2 PAM-2
CCOc1cc(CN2CCCC(N3CCN(c4ccc(F)cc4)CC3)C2)ccc1OC (stereo not drawn) | 0 | -2 | -4 | -1 | -15
Nc1ccccc1Nc1cc(-c2cccc(Cl)c2)nn1-c1ccccc1 | 1 | -5 | ? | 68* | 6
Cc1ccccc1C(=O)NC1CCN(Cc2ccccc2)CC1 | -2 | 19 | -1 | -17 | -21
O=C(CSc1nc2ccc(Cl)cc2[nH]1)NCCc1ccccc1 | 0 | 39* | -1 | -13 | 7
CCCn1c(C(=O)OC)cc2c1ccn2-c1ccc(F)cc1 | 1 | 10 | -3 | 8 | 32*
CCc1nnc(NC(=O)c2ccc(S(=O)(=O)N3CCCC(C)C3)cc2)s1 (stereo not drawn) | -1 | 0 | -2 | -3 | 35*
CCN(CC)S(=O)(=O)c1ccc2c(c1)N(CC(=O)N1CCN(c3ccccc3F)CC1)C(=O)CO2 | -1 | . | . | . | 5
CCCOc1ccc(C(=O)Nc2cc(-c3nc4ccccc4[nH]3)ccc2C)cc1 | -1 | . | . | . | 2
CCCCCCCC/C=C\CCCCCCCC(=O)NCCO | 1 | 12 | -3 | -7 | 4
COc1cc(C(=O)NCC(c2cccs2)S(=O)(=O)c2cccs2)cc(OC)c1OC (stereo not drawn) | 0 | . | . | . | -3
COc1cccc(-c2nnc3sc(C4CCCCC4)nn23)c1 | 1 | 4 | -2 | -8 | 16
CCN(CC)c1ccc2cc(S(=O)(=O)c3ccc(Cl)cc3)c(=O)oc2c1 | 68* | -76 | -3 | -1 | 5
Nc1nc(NCCc2ccccc2)nc(NCc2ccccc2)c1[N+](=O)[O-] | 1 | 45* | -2 | 3 | 0
O=C(NCCSCc1ccco1)c1ccc(=O)[nH]c1 | . | . | -1 | -1 | .
COc1cc(NC(=S)NCc2cccnc2)cc(OC)c1 | 0 | 1 | -1 | -3 | -3
CN(C)c1ccc(NC(=O)Nc2nc(C(N)C3CCCCC3)cs2)cc1 (stereo not drawn) | . | . | 1 | -15 | .
COc1cc(NC(=S)NC(=O)CCc2ccccc2)cc(OC)c1 | 1 | -4 | 4 | 62* | 4
CC(C)N(C(=O)CSc1nnc(CNc2ccc(F)cc2)o1)C(C)C | 1 | -14 | 2 | 8 | 77*
Cc1ccccc1C(=O)NC(CC(C)C)C(=O)N1CCN(c2ccccc2)CC1 (stereo not drawn) | 0 | -3 | 0 | -9 | 31*
CCN1C(=O)c2ccccc2Sc2ccc(C(=O)NCCCN3CCCCC3)cc21 | 0 | 25 | -4 | -33 | -12
Cc1cc(Br)cn2c(Cc3ccccc3)c(-c3ccc(F)cc3)nc12 | . | . | -5 | 0 | .
NC(=O)C(c1ccccc1)C1CCCCC1 (stereo not drawn) | 0 | 52* | -5 | -23 | -5
O=C(Nc1ccc(Cl)cc1Cl)N1CCN(c2ncccn2)CC1 | 6 | -14 | -3 | 3 | 0
CCc1ccc2oc(C(=O)NCC(c3ccc(Cl)cc3)N3CCOCC3)c(C)c2c1 (stereo not drawn) | -1 | . | . | . | 10
CN(CCOc1ccccc1)CC(=O)Nc1ccc(Br)cc1F | 1 | 53* | 0 | -8 | 0
SMILES | D2 ag-1 | D2 antag | D2 ag-2 | D2 PAM-1 | D2 PAM-2
COc1ccc(N2CCN(S(=O)(=O)c3ccc(-c4cc(C(F)(F)F)on4)s3)CC2)cc1 | 0 | . | . | . | -1
Cc1cc2oc(=O)cc(CN3CCN(S(=O)(=O)/C=C/c4ccccc4)CC3)c2cc1C | 36* | -4 | 0 | -9 | -17
CCCCN(C)C(=O)c1cccc(OC2CCN(CC(C)(C)C)CC2)c1 | 1 | 67* | 0 | -2 | -1
Cc1csc(NC(=O)C2CCCN(S(=O)(=O)c3ccc(Br)s3)C2)n1 (stereo not drawn) | -1 | 38* | -1 | -21 | -10
COc1ccccc1NC(=O)CN1C(=O)COc2ccc(S(=O)(=O)N3CCC(C)CC3)cc21 | 0 | -10 | -1 | -5 | -1
COc1ccccc1CNC(=O)c1ccc2c(c1)nc(C)n2-c1cccc(C)c1 | 0 | . | . | . | 27
Cc1nc2sccn2c(=O)c1CCN1CCC(=C(c2ccccc2)c2ccc(F)cc2)CC1 | 2 | 73* | . | . | -25
COc1ccccc1C(=O)NCCC(=O)NC(C)c1ccc(-n2ccnc2)cc1 (stereo not drawn) | 0 | 33* | -3 | -15 | -2
COc1cc(OC)cc(-c2c(-c3ccc(F)cc3)c3cc(-c4ccc(SC)cc4)ccc3n2C)c1 | . | . | -1 | -11 | .
CC(OC(=O)c1cccs1)C(=O)NCc1cccs1 (stereo not drawn) | 0 | -8 | 2 | 1 | 2
CC1CCc2c(sc(NC(=S)NC(=O)c3ccccc3)c2C#N)C1 (stereo not drawn) | -1 | 37* | -2 | -1 | 7
Cc1ccc(NC(=O)N(C2=NCC(C)S2)c2ccccc2)cc1 (stereo not drawn) | . | . | 2 | -8 | .
CCCc1cc(C(=O)Cc2ccccn2)c(O)cc1O | -1 | 37* | -7 | 0 | 9
CCc1ccc(CN2CCCC(CNC(=O)c3cc(OC)cc(OC)c3)C2)cc1 (stereo not drawn) | -1 | 27 | -6 | -25 | -21
CCn1c(CNC(=O)c2cccc(C)c2)nnc1SCC(=O)N1CCOCC1 | 0 | 28 | -3 | -4 | -3
COc1ccccc1N(CC(O)Cn1c(C)nc2ccccc21)S(=O)(=O)c1ccccc1 (stereo not drawn) | 1 | -11 | 1 | 5 | 11
O=C(Cn1c(=O)oc2cc(S(=O)(=O)NCc3ccccc3)ccc21)NCc1ccccc1Cl | 0 | . | . | . | -13
COc1cc(OC)c2c(C)cc(=O)oc2c1C(CCN1CCOCC1)c1ccc2c(c1)OCO2 (stereo not drawn) | 0 | 25 | 1 | -22 | -18
Cc1ccc(C(=O)O/N=C(\N)Cc2cccs2)cc1[N+](=O)[O-] | 0 | 5 | ? | 29 | 11
COc1ccc(OC)c(NC(=O)c2ccc(CN3CCc4ccccc4C3)cc2)c1 | 0 | 41* | -3 | -27 | -20
CC(=O)Nc1ccc(C2=NNC(=Nc3cccc(S(=O)(=O)N(C)C)c3)SC2)cc1 | -1 | 6 | 7 | 0 | 6
COc1cccc(C(=O)NN2c3ccccc3CCc3ccccc32)c1 | -4 | 51* | 4 | 4 | 2
COCCn1c(SCC(=O)Nc2cc(C)on2)nc2cc(Cl)ccc2c1=O | 0 | 1 | 1 | -12 | 72*
O=S1(=O)CCN(C2CCCC2)CC1 | . | . | -2 | 0 | .
C#CCNC(=O)/C=C/c1ccc(C)cc1 | 0 | 40* | -2 | -13 | 4
Cc1ccc(C(=O)Nc2oc(-c3ccccc3)cc2C#N)cc1 | 1 | 31* | -4 | -16 | -31
c1ccc(CN2CCN(CCOCCOc3cccc4ccccc34)CC2)cc1 | 1 | -5 | 1 | -6 | -24
Cc1ccccc1OCC(O)CN1CCN(C)CC1 (stereo not drawn) | -1 | -16 | -6 | -7 | 9
